From PubChem BioAssay AID1159580 (chemical genetic matrix, 2015)
The whole screen tested about 5,500 compounds, of which about 2,000 (36%) were called active. About 18% were inconclusive and are not listed. No stated cut-off is given here; in the data, active means normalized growth mostly below about 0.91 (no sharp cut-off); inconclusive means no clear call, values can overlap the other calls; inactive means mostly above about 0.92. The list shows a part of the results.

Experiment: chemical genetic growth profiling, strain panel (AID 1159580);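 further: tested at 20 µM; growth read once vehicle control cultures reached saturation at 30 °C; 1 = growth at the plate median or of vehicle wells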
Details: growth OD

Measured: normalized growth

CCC1OC(=O)[C@H](C)C(=O)[C@H](C)[C@@H](OC2O[C@H](C)C[C@H](N(C)C)[C@H]2O)[C@](C)(OC)C2(CCCn3cnc(-c4cccnc4)c3)C[C@@H](C)C(=O)[C@H](C)[C@H]3N(C2)C(=O)O[C@]13C (some centres undefined)
inactive: S. cerevisiae deletion strains, locus YJR043C, strain POL32, stronger effect = lower value 0.994 | S. cerevisiae deletion strains, locus YJR075W, strain HOC1, stronger effect = lower value 0.99 | S. cerevisiae deletion strains, locus YKL009W, strain mrt4, stronger effect = lower value 1.01 | S. cerevisiae deletion strains, locus YKL068W, stronger effect = lower value 1.01 | S. cerevisiae deletion strains, locus YKL085W, strain MDH1 (second series), stronger effect = lower value 0.998 | S. cerevisiae deletion strains, locus YKL085W, strain MDH1, stronger effect = lower value 0.998 | S. cerevisiae deletion strains, locus YKL160W, strain elf1, stronger effect = lower value 0.994 | S. cerevisiae deletion strains, locus YKL190W, strain CNB1, stronger effect = lower value 1 | S. cerevisiae deletion strains, locus YKR001C, strain vps1, stronger effect = lower value 0.997 | S. cerevisiae deletion strains, locus YKR026C, strain gcn3, stronger effect = lower value 0.989 | S. cerevisiae deletion strains, locus YKR091W, strain srl3, stronger effect = lower value 0.985 | S. cerevisiae deletion strains, locus YLL001W, strain dnm1, stronger effect = lower value 0.984 | S. cerevisiae deletion strains, locus YLL026W, stronger effect = lower value 0.988 | S. cerevisiae deletion strains, locus YLL041C, strain sdh2, stronger effect = lower value 0.977 | S. cerevisiae deletion strains, locus YLR027C, strain aat2, stronger effect = lower value 0.99 | S. cerevisiae deletion strains, locus YLR039C, strain RIC1, stronger effect = lower value 1.02 | S. cerevisiae deletion strains, locus YLR058C, strain SHM2, stronger effect = lower value 1 | S. cerevisiae deletion strains, locus YLR102C, strain apc9, stronger effect = lower value 0.997 | S. cerevisiae deletion strains, locus YLR221C, strain rsa3, stronger effect = lower value 0.973 | S. cerevisiae deletion strains, locus YLR258W, strain gsy2, stronger effect = lower value 0.983 | S. cerevisiae deletion strains, locus YLR262C, strain YPT6 (second series), stronger effect = lower value 0.978 | S. cerevisiae deletion strains, locus YLR262C, strain YPT6, stronger effect = lower value 1.04 | S. cerevisiae deletion strains, locus YLR268W, strain sec22, stronger effect = lower value 0.98 | S. cerevisiae deletion strains, locus YLR320W, strain mms22, stronger effect = lower value 0.975 | S. cerevisiae deletion strains, locus YLR330W, strain CHS5, stronger effect = lower value 1 | S. cerevisiae deletion strains, locus YLR342W, strain FKS1 (second series), stronger effect = lower value 0.999 | S. cerevisiae deletion strains, locus YLR342W, strain FKS1, stronger effect = lower value 1.01 | S. cerevisiae deletion strains, locus YLR357W, strain rsc2, stronger effect = lower value 0.935 | S. cerevisiae deletion strains, locus YLR370C, strain arc18, stronger effect = lower value 0.985 | S. cerevisiae deletion strains, locus YLR371W, strain rom2, stronger effect = lower value 1.01 | S. cerevisiae deletion strains, locus YLR384C, strain iki3, stronger effect = lower value 0.995 | S. cerevisiae deletion strains, locus YLR418C, strain cdc73, stronger effect = lower value 0.979 | S. cerevisiae deletion strains, locus YML016C, strain PPZ1, stronger effect = lower value 1.01 | S. cerevisiae deletion strains, locus YML032C, strain rad52, stronger effect = lower value 1.01 | S. cerevisiae deletion strains, locus YML120C, strain ndi1, stronger effect = lower value 0.966 | S. cerevisiae deletion strains, locus YML124C, strain tub3, stronger effect = lower value 1.01 | S. cerevisiae deletion strains, locus YMR058W, strain fet3, stronger effect = lower value 0.974 | S. cerevisiae deletion strains, locus YMR078C, strain ctf18, stronger effect = lower value 1.01 | S. cerevisiae deletion strains, locus YMR125W, strain sto1, stronger effect = lower value 1.01 | S. cerevisiae deletion strains, locus YMR129W, stronger effect = lower value 0.974 | S. cerevisiae deletion strains, locus YMR205C, strain PFK2, stronger effect = lower value 0.996 | S. cerevisiae deletion strains, locus YMR223W, strain ubp8, stronger effect = lower value 1 | S. cerevisiae deletion strains, locus YMR231W, strain pep5, stronger effect = lower value 0.98 | S. cerevisiae deletion strains, locus YMR263W, strain SAP30, stronger effect = lower value 1 | S. cerevisiae deletion strains, locus YMR307W, strain GAS1, stronger effect = lower value 0.93 | S. cerevisiae deletion strains, locus YNL067W, strain RPL9B, stronger effect = lower value 1.01 | S. cerevisiae deletion strains, locus YNL071W, strain lat1, stronger effect = lower value 0.99 | S. cerevisiae deletion strains, locus YNL128W, strain TEP1, stronger effect = lower value 1.01 | S. cerevisiae deletion strains, locus YNL153C, strain GIM3, stronger effect = lower value 1.01 | S. cerevisiae deletion strains, locus YNL209W, strain ssb2, stronger effect = lower value 0.986 | S. cerevisiae deletion strains, locus YNL233W, strain BNI4, stronger effect = lower value 1.01 | S. cerevisiae deletion strains, locus YNL248C, strain rpa49, stronger effect = lower value 0.946 | S. cerevisiae deletion strains, locus YNL250W, strain rad50, stronger effect = lower value 0.992 | S. cerevisiae deletion strains, locus YNL271C, strain bni1, stronger effect = lower value 0.997 | S. cerevisiae deletion strains, locus YNL298W, strain CLA4, stronger effect = lower value 0.995 | S. cerevisiae deletion strains, locus YNL307C, strain MCK1, stronger effect = lower value 1.01 | S. cerevisiae deletion strains, locus YNL322C, strain KRE1 (second series), stronger effect = lower value 0.968 | S. cerevisiae deletion strains, locus YNL322C, strain KRE1, stronger effect = lower value 1 | S. cerevisiae deletion strains, locus YNR049C, strain mso1, stronger effect = lower value 0.958 | S. cerevisiae deletion strains, locus YNR052C, strain pop2, stronger effect = lower value 1.01 | S. cerevisiae deletion strains, locus YOL006C, strain TOP1, stronger effect = lower value 1 | S. cerevisiae deletion strains, locus YOL012C, strain htz1 1.16 | S. cerevisiae deletion strains, locus YOL147C, strain pex11, stronger effect = lower value 1 | S. cerevisiae deletion strains, locus YOR001W, strain rrp6, stronger effect = lower value 1 | S. cerevisiae deletion strains, locus YOR061W, strain CKA2, stronger effect = lower value 1.01 | S. cerevisiae deletion strains, locus YOR069W, strain VPS5, stronger effect = lower value 1.01 | S. cerevisiae deletion strains, locus YOR070C, strain gyp1, stronger effect = lower value 0.984 | S. cerevisiae deletion strains, locus YOR080W, strain dia2, stronger effect = lower value 0.968 | S. cerevisiae deletion strains, locus YOR083W, strain WHI5, stronger effect = lower value 1.01 | S. cerevisiae deletion strains, locus YOR106W, strain vam3, stronger effect = lower value 0.994 | S. cerevisiae deletion strains, locus YOR136W, strain idh2, stronger effect = lower value 1.01 | S. cerevisiae deletion strains, locus YOR144C, strain elg1, stronger effect = lower value 1 | S. cerevisiae deletion strains, locus YOR184W, strain ser1, stronger effect = lower value 0.996 | S. cerevisiae deletion strains, locus YOR265W, strain rbl2, stronger effect = lower value 0.996 | S. cerevisiae deletion strains, locus YOR270C, strain vph1, stronger effect = lower value 0.963 | S. cerevisiae deletion strains, locus YOR290C, strain snf2, stronger effect = lower value 0.963 | S. cerevisiae deletion strains, locus YOR316C, strain cot1, stronger effect = lower value 0.998 | S. cerevisiae deletion strains, locus YPL051W, strain arl3, stronger effect = lower value 1 | S. cerevisiae deletion strains, locus YPL055C, strain LGE1, stronger effect = lower value 1.02 | S. cerevisiae deletion strains, locus YPL078C, strain atp4, stronger effect = lower value 0.984 | S. cerevisiae deletion strains, locus YPL106C, strain sse1, stronger effect = lower value 0.943 | S. cerevisiae deletion strains, locus YPL240C, strain hsp82, stronger effect = lower value 0.986 | S. cerevisiae deletion strains, locus YPL241C, strain CIN2, stronger effect = lower value 1 | S. cerevisiae deletion strains, locus YPR119W, strain clb2, stronger effect = lower value 1 | S. cerevisiae deletion strains, locus YPR141C, strain kar3, stronger effect = lower value 1 | S. cerevisiae deletion strains, locus YPR163C, strain tif3, stronger effect = lower value 1.01 | S. cerevisiae deletion strains, locus YPR167C, strain met16, stronger effect = lower value 1 | S. cerevisiae deletion strains, strain wtn01, stronger effect = lower value 0.977 | S. cerevisiae strains, strain wild type, stronger effect = lower value 0.999
